# Structures can show the parent of a compound that is named as a salt.
# Experiments:
# U-2932 [1] = assay: growth inhibition by drug alone (1 - RLU/untreated control) (fraction); higher = stronger inhibition; conditions: 177Lu-lilotomab satetraxetan 0 ug/ml
# Method in brief: (§1)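 RIVA or U-2932 cells were left untreated or pretreated for 18 h with a radiolabelled anti-CD37 antibody conjugate (~600 MBq/mg) at 0.5 µg/ml for RIVA or 1 µg/ml for U-2932. The cells were then washed and seeded at 3,000 cells/well on plates pre-printed with the Selleck Cambridge Cancer Compound library, dosed at 10/100 nM for RIVA and 10/1,000 nM for U-2932. From day 3, RealTime-Glo luminescence was read daily after 1 h at 37°C. Growth inhibition was taken as one minus RLU over the mean of the untreated no-drug wells, of which there were 48 per plate.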
# RIVA [2] = assay: as above; conditions: 177Lu-lilotomab satetraxetan 0 ug/ml
# Method in brief: as §1
# U-2932 [3] = assay: growth inhibition by drug plus 177Lu-lilotomab satetraxetan (1 - RLU/untreated control) (fraction); higher = stronger inhibition; conditions: 177Lu-lilotomab satetraxetan 1 ug/ml
# Method in brief: as §1
# RIVA [4] = assay: as above; conditions: 177Lu-lilotomab satetraxetan 0.5 ug/ml
# Method in brief: as §1
SMILES,"growth inhibition by drug alone (U-2932 [1]; 10 nM, time (day): 3)","growth inhibition by drug alone (U-2932 [1]; 10 nM, time (day): 4)","growth inhibition by drug alone (U-2932 [1]; 10 nM, time (day): 5)","growth inhibition by drug alone (U-2932 [1]; 10 nM, time (day): 6)","growth inhibition by drug alone (U-2932 [1]; 1000 nM, time (day): 3)","growth inhibition by drug alone (U-2932 [1]; 1000 nM, time (day): 4)","growth inhibition by drug alone (U-2932 [1]; 1000 nM, time (day): 5)","growth inhibition by drug alone (U-2932 [1]; 1000 nM, time (day): 6)","growth inhibition by drug alone (RIVA [2]; 10 nM, time (day): 3)","growth inhibition by drug alone (RIVA [2]; 10 nM, time (day): 4)","growth inhibition by drug alone (RIVA [2]; 10 nM, time (day): 5)","growth inhibition by drug alone (RIVA [2]; 10 nM, time (day): 6)","growth inhibition by drug alone (RIVA [2]; 100 nM, time (day): 3)","growth inhibition by drug alone (RIVA [2]; 100 nM, time (day): 4)","growth inhibition by drug alone (RIVA [2]; 100 nM, time (day): 5)","growth inhibition by drug alone (RIVA [2]; 100 nM, time (day): 6)","growth inhibition by drug plus 177Lu-lilotomab satetraxetan (U-2932 [3]; 10 nM, time (day): 3)","growth inhibition by drug plus 177Lu-lilotomab satetraxetan (U-2932 [3]; 10 nM, time (day): 4)","growth inhibition by drug plus 177Lu-lilotomab satetraxetan (U-2932 [3]; 10 nM, time (day): 5)","growth inhibition by drug plus 177Lu-lilotomab satetraxetan (U-2932 [3]; 10 nM, time (day): 6)","growth inhibition by drug plus 177Lu-lilotomab satetraxetan (U-2932 [3]; 1000 nM, time (day): 3)","growth inhibition by drug plus 177Lu-lilotomab satetraxetan (U-2932 [3]; 1000 nM, time (day): 4)","growth inhibition by drug plus 177Lu-lilotomab satetraxetan (U-2932 [3]; 1000 nM, time (day): 5)","growth inhibition by drug plus 177Lu-lilotomab satetraxetan (U-2932 [3]; 1000 nM, time (day): 6)","growth inhibition by drug plus 177Lu-lilotomab satetraxetan (RIVA [4]; 10 nM, time (day): 3)","growth inhibition by drug plus 177Lu-lilotomab satetraxetan (RIVA [4]; 10 nM, time (day): 4)","growth inhibition by drug plus 177Lu-lilotomab satetraxetan (RIVA [4]; 10 nM, time (day): 5)","growth inhibition by drug plus 177Lu-lilotomab satetraxetan (RIVA [4]; 10 nM, time (day): 6)","growth inhibition by drug plus 177Lu-lilotomab satetraxetan (RIVA [4]; 100 nM, time (day): 3)","growth inhibition by drug plus 177Lu-lilotomab satetraxetan (RIVA [4]; 100 nM, time (day): 4)","growth inhibition by drug plus 177Lu-lilotomab satetraxetan (RIVA [4]; 100 nM, time (day): 5)","growth inhibition by drug plus 177Lu-lilotomab satetraxetan (RIVA [4]; 100 nM, time (day): 6)"
Cc1ccc([C@@H]2O[C@H](CO)[C@@H](O)[C@H](O)[C@H]2O)cc1Cc1ccc(-c2ccc(F)cc2)s1 [Canagliflozin],-0.0178,-0.0268,-0.0429,0.0177,-0.0399,0.00599,-0.0361,-0.0715,-0.0859,-0.106,-0.126,-0.215,0.00364,-0.0271,-0.0583,-0.103,0.00296,0.0208,0.0301,0.162,-0.0686,0.0117,0.0289,0.0944,0.342,0.476,0.499,0.519,0.383,0.437,0.439,0.418
CN(C)CCCCSC(=N)N,0.0803,0.0562,-0.0181,-0.016,-0.0315,0.00953,-0.0703,-0.245,-0.0402,-0.0677,-0.106,-0.316,-0.0334,-0.0664,-0.0858,-0.22,0.0342,0.0372,0.0384,0.0444,-0.0939,0.0263,-0.0236,-0.0661,0.357,0.498,0.532,0.544,0.259,0.415,0.415,0.398
COc1ccc(-c2oc3cc(OC)ccc3c2C(=O)c2ccc(C#N)cc2)cc1,0.084,0.0751,0.0436,-0.022,-0.0181,0.0261,-0.052,-0.253,-0.046,-0.0513,-0.124,-0.374,-0.0825,-0.0731,-0.0858,-0.201,-0.0286,-0.00458,0.0392,0.0337,-0.0968,0.0212,0.0134,0.0408,,,,,,,,
COc1cc2nccc(Oc3ccc(NC(=O)Nc4cc(C)on4)c(Cl)c3)c2cc1OC [Tivozanib (AV-951)],0.14,0.0745,-0.00279,-0.0876,0.0629,0.0968,0.0897,0.0763,0.0535,0.0633,0.0278,-0.222,0.0881,0.104,0.0755,0.00134,0.0499,0.0836,0.127,0.144,0.13,0.217,0.26,0.368,0.453,0.547,0.57,0.565,0.438,0.535,0.537,0.526
COc1ccc2c3n(c(=NC(=O)c4cccnc4)nc2c1OC)CCN3,0.1,0.0853,-0.0391,-0.132,0.165,0.128,0.0515,0.0321,0.159,0.0605,-0.0752,-0.345,0.0975,0.0435,0.0156,-0.048,0.021,0.066,0.0894,0.178,0.192,0.175,0.166,0.278,0.429,0.534,0.559,0.569,0.482,0.53,0.551,0.551
CN(C)c1ccccc1CN1CCCN(Cc2ccccc2N(C)C)C1c1ccncc1,0.0601,0.0484,-0.0775,-0.0436,-0.0515,0.0164,-0.0723,-0.322,-0.0275,-0.0402,-0.0946,-0.333,-0.107,-0.0882,-0.101,-0.219,-0.0506,-0.00857,0.0315,0.0251,-0.133,-0.00158,-0.031,-0.0122,0.403,0.514,0.537,0.54,0.416,0.506,0.504,0.487
CO[C@H]1/C=C\C=C(/C)C(=O)NC2=CC(=O)C(NCCN(C)C)=C(C[C@@H](C)C[C@H](OC)[C@H](O)[C@@H](C)/C=C(\C)[C@@H]1OC(N)=O)C2=O [17-DMAG HCl (Alvespimycin)],0.163,0.099,-0.033,-0.0727,0.944,0.979,0.985,0.986,0.132,0.103,0.0633,-0.0974,0.922,0.953,0.961,0.96,0.0703,0.119,0.177,0.21,0.956,0.982,0.988,0.99,,,,,,,,
CC[C@@]1(O)C(=O)OCc2c1cc1n(c2=O)Cc2cc3c(CN(C)C)c(O)ccc3nc2-1 [Topotecan HCl],0.427,0.494,0.544,0.586,0.952,0.969,0.977,0.981,0.45,0.629,0.715,0.801,0.689,0.808,0.85,0.882,0.403,0.516,0.604,0.67,0.97,0.978,0.983,0.985,0.802,0.878,0.913,0.944,0.814,0.883,0.91,0.931

# Source: the supplement of paper PMC6897291
